Assay [1] is described as follows: compounds binding Alexa647 anti-His antibody – biochemical, small-molecule microarray, 635 nm fluorescence, artefact control for SMM control protein annotation, primary screen (AID 1128).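 Also: score merges feature fluorescence with signal-to-noise for each printed compound spot.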 To be noted: higher = more signal.
The test system of assay [2] is Human papillomavirus type 1a E7 protein (residues 1-88). In words: HPV1a E7 small-molecule binders, primary screen, biochemical, small-molecule microarray, residues 1-88, 635 nm (AID 1129). Conditions: small-molecule microarray binding, fluorescence 635 nm; higher = more signal.
Assay [3] concerns the target Focal adhesion kinase 1 (Homo sapiens) (UniProt Q05397). In words: PTK2 protein binding on printed compound slides – biochemical, small-molecule microarray, 635/667 nm fluorescence, BSA, DTT, primary screen (AID 1130).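 Also: composite of spot emission at 667 nm and signal to noise over triplicate slides.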 Conditions: 635 nm fluorescence, higher = more signal.
The test system of assay [4] is Fibrinogen (Alexa647-labelled). Description: Alexa647-fibrinogen binding to printed small molecules – biochemical, small-molecule microarray, 635/667 nm fluorescence, artefact control for SMM control-protein annotation, profiling panel (AID 1131).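 Also: z-score merges 667 nm fluorescence with per-spot signal-to-noise over triplicate slides.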 Conditions: fibrinogen-A647 binding fluorescence, higher = more signal.
For assay [5], the target named is Follistatin (Homo sapiens) (UniProt P19883). In words: FST protein binding to printed compounds – biochemical, small-molecule microarray, 635/667 nm fluorescence, primary screen (AID 1132). Conditions: 635 nm fluorescence, higher = more signal.
Assay [6] concerns the target Fibroblast growth factor 2 (Homo sapiens) (UniProt P09038). In words: basic fibroblast growth factor binding to printed compounds – biochemical, small-molecule microarray, 635/667 nm fluorescence, primary screen (AID 1133). Conditions: FGF2, fluorescence 635/667, higher = more signal.
Assay [7] can be described thus: JC-1 mitochondrial potential readout, lung cancer cells – cell-based, A549, JC-1 fluorescence, basal, 24 h, 100 nL, profiling panel (AID 1138).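 Also: A549 lung adenocarcinoma cells under basal conditions with no added stimulus; test concentration not given here.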 To be noted: higher = more signal.
In a further assay the test system is Lefty1. In words: Lefty1 protein binding to printed compounds – biochemical, small-molecule microarray, 635/667 nm fluorescence, primary screen (AID 1139). To be noted: fluorescence 635/667, higher = more signal.
For assay [8], the system named is wheat germ agglutinin (Triticum aestivum), Alexa647-labelled. Description: Alexa647-WGA lectin binding to printed small molecules – biochemical, small-molecule microarray, 635/667 nm fluorescence, artefact control for SMM control-protein annotation, profiling panel (AID 1140).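 Also: score merges 667 nm feature emission with signal to noise over triplicate slides.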 Conditions: WGA-A647 binding, 635 nm fluorescence, higher = more signal.
Assay [9] deals with Luciferin 4-monooxygenase (Photinus pyralis) (UniProt P08659). In words: inhibition of purified Photinus pyralis luciferase – biochemical, luminescence, purified enzyme, 2006 set, primary screen (AID 1141).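 Also: cell-free assay with purified firefly luciferase at 100 ng per well in PBS; test concentration not given here.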 Conditions: purified firefly luciferase, SteadyGlo luminescence, 30 min; higher = more signal, called active from +8 up or from −8 down.
Assay [10] relates to Wnt5a (protein binding on small-molecule microarray). Description: small molecules binding Wnt5a protein – biophysical, small-molecule microarray, 635/667 nm fluorescence, primary screen (AID 1142).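 Also: fluorescence read at 667 nm with signal to noise per printed feature.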 Conditions: 635 nm fluorescence, higher = more signal.
Assay [11] is described as follows: ATP-based viability of Huh7 replicon cells – cell-based, CellTiter-Glo luminescence, basal, 48 h, cytotoxicity control for HCV replication inhibitor project, primary screen (AID 1143).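 Also: Huh7 hepatoma cells carrying a hepatitis C replication reporter with no stimulus; test concentration not given here.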 Conditions: higher = more signal, called active from +8 up or from −8 down. A general note: A replicon is a self-replicating genome or part of one, used to study replication in cells.

A short description of assay [12]: Pseudomonas biofilm growth suppression – PAO1 strain, BacTiter-Glo luminescence, LB-PBS, primary screen (AID 1144). To be noted: P. aeruginosa PAO1 biofilm, 12 h, higher = more signal.
The nature of assay [13]: basal CRE-LacZ reporter activity in PC12 – cell-based, unstimulated, primary screen (AID 1145). To be noted: no forskolin, luminescence, 4.5 h, higher = more signal, called active from +8 up or from −8 down.
The nature of assay [14]: forskolin-driven CRE-LacZ activity in PC12 – cell-based, CRE-LacZ reporter, forskolin-stimulated, primary screen (AID 1146).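 Also: PC12 cells with 6xCRE LacZ reporter stimulated by forskolin 10 µM; beta-galactosidase reporter signal reflecting CREB driven transcription.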 Conditions: luminescence, 4.5 h, higher = more signal, called active from +8 up or from −8 down.
Assay [15] deals with Streptavidin (Streptomyces avidinii) (UniProt P22629). In words: compounds binding control protein streptavidin – biophysical, small-molecule microarray, 635/667 nm fluorescence, artefact control for SMM compound annotation, primary screen (AID 1147).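 Also: signal reflects streptavidin binding to arrayed compounds as a control protein.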 To be noted: higher = more signal.
Assay [16] in a line: probe aInhba binding on compound microarray – biochemical, small-molecule microarray, 635/667 nm fluorescence, primary screen (AID 1148).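 Also: score merges 667nm spot fluorescence with signal-to-noise for antibody binding to printed compounds.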 Conditions: higher = more signal.
Assay [17] deals with Torsin-1A (Homo sapiens) (UniProt O14656). Description: TOR1A wild-type binding on microarray – cell lysate, small-molecule microarray, lysate, 635/667 nm, primary screen (AID 1149). Conditions: COS7 hTOR1A-WT lysate, 635 nm fluorescence, higher = more signal.
For assay [18] the target is unchanged. In words: torsin A mutant lysate binding on microarrays – cell lysate, small-molecule microarray, COS7 lysate, 635/667 nm fluorescence, primary screen (AID 1150).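 Also: score pools 667 nm emission and signal to noise measuring lysate protein binding.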 Conditions: COS7 hTOR1A mutant lysate, 635 nm fluorescence, higher = more signal.
Assay [19] deals with Sonic hedgehog protein (Shh). In words: Sonic hedgehog microarray binding compounds – biochemical, small-molecule microarray, 635/667 nm fluorescence, primary screen (AID 1151).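 Also: Shh protein binding to compounds spotted on small-molecule microarray slides; score combines spot fluorescence intensity with signal-to-noise across triplicate slides.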 Conditions: 635 nm fluorescence, higher = more signal.

The text below walks through data of PubChem BioAssay.

The structures appear in SMILES notation. Activity calls are given as the source filed them. Unless noted, no rule for the calls is given here.

Chain of Fibroblast growth factor 2 (Homo sapiens) (P09038 whole entry, looked up): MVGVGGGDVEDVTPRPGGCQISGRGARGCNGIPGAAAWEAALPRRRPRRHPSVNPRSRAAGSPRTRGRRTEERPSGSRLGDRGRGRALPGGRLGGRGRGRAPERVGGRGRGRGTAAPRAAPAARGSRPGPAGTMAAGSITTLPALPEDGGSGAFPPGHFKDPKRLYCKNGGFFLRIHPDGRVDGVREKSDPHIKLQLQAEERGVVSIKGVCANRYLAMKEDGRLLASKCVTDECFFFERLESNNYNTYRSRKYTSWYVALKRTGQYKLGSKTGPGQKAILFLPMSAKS
Chain of Focal adhesion kinase 1 (Homo sapiens) (Q05397 whole entry, looked up): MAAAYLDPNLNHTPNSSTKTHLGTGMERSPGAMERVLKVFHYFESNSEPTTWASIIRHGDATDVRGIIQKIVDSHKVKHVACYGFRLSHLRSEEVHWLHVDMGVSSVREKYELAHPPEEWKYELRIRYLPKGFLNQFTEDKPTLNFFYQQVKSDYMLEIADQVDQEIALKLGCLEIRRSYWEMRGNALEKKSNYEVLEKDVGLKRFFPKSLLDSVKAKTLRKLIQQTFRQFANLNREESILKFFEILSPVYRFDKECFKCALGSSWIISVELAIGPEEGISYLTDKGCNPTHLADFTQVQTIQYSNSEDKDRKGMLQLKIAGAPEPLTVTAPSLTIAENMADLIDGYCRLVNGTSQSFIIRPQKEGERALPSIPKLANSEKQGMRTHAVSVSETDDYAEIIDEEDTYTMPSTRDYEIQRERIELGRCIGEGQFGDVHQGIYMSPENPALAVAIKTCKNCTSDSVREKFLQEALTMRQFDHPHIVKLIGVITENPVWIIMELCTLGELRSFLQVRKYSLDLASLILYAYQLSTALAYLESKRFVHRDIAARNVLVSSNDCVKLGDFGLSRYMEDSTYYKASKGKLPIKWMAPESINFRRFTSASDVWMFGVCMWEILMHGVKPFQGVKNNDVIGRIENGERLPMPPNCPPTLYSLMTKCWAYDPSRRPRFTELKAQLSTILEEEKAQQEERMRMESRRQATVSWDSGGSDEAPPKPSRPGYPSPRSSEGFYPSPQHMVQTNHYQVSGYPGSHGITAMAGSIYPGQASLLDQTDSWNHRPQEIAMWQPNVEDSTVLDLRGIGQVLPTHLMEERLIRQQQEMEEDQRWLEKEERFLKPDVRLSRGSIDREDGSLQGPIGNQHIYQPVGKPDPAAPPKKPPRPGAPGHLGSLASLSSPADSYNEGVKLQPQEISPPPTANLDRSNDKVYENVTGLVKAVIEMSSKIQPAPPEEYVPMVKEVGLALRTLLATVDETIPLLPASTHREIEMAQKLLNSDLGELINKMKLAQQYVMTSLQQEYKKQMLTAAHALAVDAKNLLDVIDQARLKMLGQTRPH
Chain of Follistatin (Homo sapiens) (P19883 whole entry, looked up): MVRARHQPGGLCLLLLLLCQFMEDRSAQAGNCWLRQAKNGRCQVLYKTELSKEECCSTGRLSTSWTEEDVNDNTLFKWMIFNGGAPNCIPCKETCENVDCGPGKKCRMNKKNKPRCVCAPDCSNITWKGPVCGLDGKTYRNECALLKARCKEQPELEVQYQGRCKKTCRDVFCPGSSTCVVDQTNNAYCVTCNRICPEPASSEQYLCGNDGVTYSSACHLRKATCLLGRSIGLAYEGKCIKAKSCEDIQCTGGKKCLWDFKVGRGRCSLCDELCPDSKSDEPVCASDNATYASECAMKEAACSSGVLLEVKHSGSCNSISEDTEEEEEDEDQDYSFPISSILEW
Chain of Luciferin 4-monooxygenase (Photinus pyralis) (P08659 whole entry, looked up): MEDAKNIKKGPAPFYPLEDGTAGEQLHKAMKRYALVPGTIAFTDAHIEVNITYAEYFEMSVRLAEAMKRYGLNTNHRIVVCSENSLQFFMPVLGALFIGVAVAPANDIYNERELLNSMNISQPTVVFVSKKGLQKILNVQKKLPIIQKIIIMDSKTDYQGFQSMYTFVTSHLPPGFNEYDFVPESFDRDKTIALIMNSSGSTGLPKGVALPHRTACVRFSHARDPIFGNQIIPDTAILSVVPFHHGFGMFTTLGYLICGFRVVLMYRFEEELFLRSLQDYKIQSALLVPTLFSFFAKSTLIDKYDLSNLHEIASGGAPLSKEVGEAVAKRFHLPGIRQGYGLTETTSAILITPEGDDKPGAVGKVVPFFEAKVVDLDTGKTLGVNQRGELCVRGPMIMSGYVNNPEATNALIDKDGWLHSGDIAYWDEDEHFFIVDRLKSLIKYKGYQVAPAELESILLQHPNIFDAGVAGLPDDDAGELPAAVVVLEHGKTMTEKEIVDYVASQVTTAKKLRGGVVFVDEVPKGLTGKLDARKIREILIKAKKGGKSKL
Chain of Streptavidin (Streptomyces avidinii) (P22629 whole entry, looked up): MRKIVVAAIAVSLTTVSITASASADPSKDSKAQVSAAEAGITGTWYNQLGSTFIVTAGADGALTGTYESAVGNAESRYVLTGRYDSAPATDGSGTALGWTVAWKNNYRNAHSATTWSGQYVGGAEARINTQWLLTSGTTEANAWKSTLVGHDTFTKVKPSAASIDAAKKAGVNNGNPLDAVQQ
Chain of Torsin-1A (Homo sapiens) (O14656 whole entry, looked up): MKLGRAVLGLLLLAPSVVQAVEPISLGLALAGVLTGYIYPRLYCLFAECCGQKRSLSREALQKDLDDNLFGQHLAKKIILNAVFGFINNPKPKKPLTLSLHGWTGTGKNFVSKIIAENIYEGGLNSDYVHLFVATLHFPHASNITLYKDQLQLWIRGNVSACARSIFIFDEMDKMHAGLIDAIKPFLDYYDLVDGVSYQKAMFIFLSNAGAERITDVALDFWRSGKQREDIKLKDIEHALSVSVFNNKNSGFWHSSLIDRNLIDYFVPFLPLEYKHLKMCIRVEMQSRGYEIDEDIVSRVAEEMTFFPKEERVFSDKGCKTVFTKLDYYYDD

Turning to `COCCOC(=O)N1C(=O)[C@@]2(c3cc(C#CC4(O)CCCCCC4)ccc31)[C@H](C(=O)N1CCN(c3ncccn3)CC1)[C@H]1C(=O)O[C@H](c3ccccc3)[C@H](c3ccccc3)N1[C@@H]2c1ccccc1OCCO`, the composite z-score in assay [1] is 1.29; in assay [2], 1.18; in assay [3] it was 1.1; in assay [4] it was 0.821; in [5], 1.28; in assay [6] it was 1.37. Further, the composite z-score is 0.883 in the assay on Lefty1; 0.321 in assay [8]; 0.329 in [10]; 0.0715 in assay [15]; 0.258 in [16]; 0.835 with Torsin-1A (Homo sapiens) [17]. Further, the results for the composite z-score (with Torsin-1A (Homo sapiens) [18]; in assay [19]) were 0.577 and 1.52, respectively. Also, the z-score was -1.04 in [7]; -0.348 (inactive) in [9]; -2.56 (inactive) in assay [11]; 0.884 (inactive) in assay [12]; 0.204 (inactive) in [13]; 1.22 (inactive) in assay [14].
For `C=C/C=C/[C@@H]1C(=C)CN([C@@H](Cc2ccccc2)C(=O)OC)[C@H]1[C@@H](O)Cc1ccccc1`, the composite z-score was 0.507 in assay [1]; 1.07 in [2]; 0.507 in [3]; 0.807 in [4]; 0.818 in assay [5]; 0.227 in assay [6]. For the same compound, the composite z-score was 0.446 with Lefty1; 0.635 in [8]; -0.0425 in assay [10]; 0.185 in assay [15]; -0.0418 in assay [16]; 0.218 with Torsin-1A (Homo sapiens) [17]. Moreover, the composite z-score is 0.795 with Torsin-1A (Homo sapiens) [18] and 0.949 in assay [19]. For the same compound, the z-score in [7] was 0.718; in [9] it was -0.053 (inactive); in assay [11], -0.342 (inactive); in [12], -0.428 (inactive); in assay [13], 3.38 (inactive); in assay [14], 2.05 (inactive).
For the compound `COCCOC(=O)N1C(=O)[C@@]2(c3cc(C#CCC(C(=O)OC)C(=O)OC)ccc31)[C@H](c1ccc(O)cc1)N1[C@H](c3ccccc3)[C@H](c3ccccc3)OC(=O)[C@H]1[C@@H]2C(=O)NC[C@H](O)c1ccccc1`, the composite z-score in assay [1] was 0.135; in assay [2] it was 1.19; in assay [3], 0.933; in [4], 0.8; in assay [5], 1.11; in assay [6], -0.011. In addition, the composite z-score in the assay on Lefty1 is 0.222; in assay [8], 1.03; in [10], 0.295; in [15], 1.7; in assay [16], -0.0774; with Torsin-1A (Homo sapiens) [17] it was 0.941. The composite z-score amounted to 0.468 with Torsin-1A (Homo sapiens) [18] and 0.49 in assay [19]. Also, the z-score in assay [7] is -0.236; in assay [9] it was 1.04 (inactive); in [11], -2.04 (inactive); in assay [12] it was -0.0824 (inactive); in assay [13], -0.231 (inactive); in [14], -0.196 (inactive).
Consider `COCCOC(=O)N1C(=O)[C@@]2(c3cc(C#CCC(C(=O)OC)C(=O)OC)ccc31)[C@H](C(=O)NC[C@H](O)c1ccccc1)[C@H]1C(=O)O[C@H](c3ccccc3)[C@H](c3ccccc3)N1[C@@H]2c1ccc(OCCO)cc1`, for which the composite z-score was 1.02 in [1]; 1.19 in assay [2]; 0.427 in assay [3]; 0.891 in [4]; 1.4 in assay [5]; 1.58 in assay [6]. Besides, the composite z-score with Lefty1 was 1.32; in [8], 0.309; in assay [10], -0.157; in assay [15], 0.688; in assay [16] it was -0.0804; with Torsin-1A (Homo sapiens) [17], -0.012. The composite z-score amounted to 0.367 with Torsin-1A (Homo sapiens) [18] and 1.69 in assay [19]. The z-score in assay [7] was -1.58; in assay [9] it was -0.997 (inactive); in assay [11] it was -1.01 (inactive); in assay [12], 0.366 (inactive); in assay [13], 0.895 (inactive); in [14], -0.102 (inactive).
Take `C=CCNC(=O)[C@H]1[C@@H]2C(=O)O[C@@H](c3ccccc3)[C@@H](c3ccccc3)N2[C@@H](c2ccc(OCCO)cc2)[C@]12C(=O)N(C(=O)OCCOC)c1ccc(C#Cc3ccc(OC)cc3)cc12`: the composite z-score in [1] stood at 1.25; in assay [2] it was 1.15; in assay [3] it was 0.0069; in assay [4] it was 0.904; in assay [5] it was 1.22; in assay [6], 0.714. In addition, the composite z-score came out at 0.544 in the assay with Lefty1; 0.719 in assay [8]; 0.209 in assay [10]; 0.51 in [15]; 0.152 in [16]; 0.563 in the assay with Torsin-1A (Homo sapiens) [17]. Besides, the values for the composite z-score (with Torsin-1A (Homo sapiens) [18]; in assay [19]) were 0.86 and 1.72, respectively. In addition, the z-score in assay [7] was -1.59; in assay [9], -1.51 (inactive); in [11], -5.38 (inactive); in assay [12], 0.054 (inactive); in assay [13], -1.43 (inactive); in [14], -0.857 (inactive).
